Measured potencies and affinities stand elsewhere. A number with no mark means an inactive call.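 How the source made its calls: active means signal-lowering compounds whose fitted half-maximal concentration is at or below twice the top tested dose in every run; inconclusive means runs disagree, flat 30 to 70% inhibition, or poor curve fit; inactive means the rest.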

Sequence of Protein S100-A4 (Homo sapiens) (P26447 whole entry, looked up): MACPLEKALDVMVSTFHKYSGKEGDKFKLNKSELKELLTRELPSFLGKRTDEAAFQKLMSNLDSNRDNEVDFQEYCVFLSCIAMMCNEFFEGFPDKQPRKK

This assay addresses Protein S100-A4 (Homo sapiens) (UniProt P26447). Kind of assay: S100A4-myosin IIA binding inhibitor potency, dose response, biochemical, fluorescence polarization, cherry-picked hits (AID 687001).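 Further: 0% = DMSO neutral control wells and -100% = TFP positive control wells.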 As to conditions: FP, S100A4/TAMRA-myosin IIA peptide binding; series mostly up to 11 µM; activity change, negative = inhibition: at the top concentration. (Fluorescence polarisation rises when a labelled molecule tumbles more slowly, as on binding a larger partner.)
On to `COc1ccc2c(c1)C=CC1(O2)N(CCO)c2ccccc2C1(C)C` (stereo unspecified), for which the “activity change, negative = inhibition” value is 112%.

Turning to `CCc1ccc(NC(=O)C(C)OC(=O)c2ccc(NS(=O)(=O)c3ccc(C)c([N+](=O)[O-])c3)cc2)cc1` (stereo unspecified), the “activity change, negative = inhibition” value is 15.1%.

For the compound `CSc1ccccc1OCc1cc(C(=O)NCCN2CCCc3ccccc32)no1`, the “activity change, negative = inhibition” value is 29.8%.

In the case of `CCCC(=O)Nc1ccc(C=C(C(C)=O)C(C)=O)cc1`, the “activity change, negative = inhibition” value was 8.38%.

For `CC(=O)N(C)C[C@@H]1Oc2cc(C#CCC(C)C)ccc2S(=O)(=O)N([C@H](C)CO)C[C@@H]1C`, the “activity change, negative = inhibition” value was -2.48%.

`CC(C)c1ccc(/C=N/n2c(COc3ccccc3)n[nH]c2=S)cc1`: the “activity change, negative = inhibition” value is -2.63%.

`C[C@@H]1CN([C@H](C)CO)C(=O)Cc2cc(NC(=O)Nc3ccc(C(F)(F)F)cc3)ccc2O[C@H]1CN(C)Cc1ccc2c(c1)OCO2`: the “activity change, negative = inhibition” value is 0.732%.

Regarding `CC(=O)Nc1ccc(S(=O)(=O)c2ccc([N+](=O)[O-])cc2)cc1`, the “activity change, negative = inhibition” value is -4.99%.

As for `COc1ccccc1NC(=O)N[C@H]1C=C[C@H](CC(=O)N2CCC(Cc3ccccc3)CC2)O[C@@H]1CO`, the “activity change, negative = inhibition” value is -0.027%.

As for `CN1C(=O)c2cc(NC(=O)C3CCC3)ccc2OC[C@@H]2O[C@@H](CC(=O)NCc3ccccc3F)CC[C@@H]21`, the “activity change, negative = inhibition” value was 2.16%.

As for `Cc1ccc(S(=O)(=O)Nc2ccc3c(c2)C(=O)N([C@@H](C)CO)C[C@@H](C)[C@@H](CN(C)CC2CC2)OCCCC[C@@H](C)O3)cc1`, the “activity change, negative = inhibition” value was -4.32%.

On to `C/C=C/c1ccc(C2[C@H]3CNC[C@@H]2N3S(=O)(=O)c2ccccc2C)cc1` (stereo partly specified), for which the “activity change, negative = inhibition” value is 29.6%.

For the compound `CC=Cc1ccc2n(c1=O)C[C@H]1[C@H](CO)[C@@H](C(=O)NCC3CC3)[C@@H]2N1Cc1cccnc1` (mixture of isomers), the “activity change, negative = inhibition” value was 1.13%.

As to `Cc1noc(C)c1S(=O)(=O)N(C)C[C@H]1OCCCC[C@H](C)Oc2ccc(NS(=O)(=O)c3ccccc3)cc2C(=O)N([C@H](C)CO)C[C@@H]1C`, the “activity change, negative = inhibition” value is 17%.

Turning to `O=C(C[C@H]1C[C@H]2c3cc(NC(=O)Cc4ccncc4)ccc3O[C@H]2[C@H](CO)O1)NCc1ccccn1`, the “activity change, negative = inhibition” value was 10.1%.

Consider `C[C@@H]1CCCCO[C@@H](CN(C)C(=O)Cc2ccccc2)[C@H](C)CN([C@@H](C)CO)C(=O)c2cc(NC(=O)Cc3ccccc3)ccc2O1`, for which the “activity change, negative = inhibition” value was -3.22%.

For the compound `COc1ccc(NC(=O)c2ccccc2OCc2c(C)noc2C)cc1OC`, the “activity change, negative = inhibition” value was 2.52%.

Regarding `CC(C)CC(=O)Nc1c2c(nn1-c1ccc(F)cc1)CS(=O)C2` (stereo unspecified), the “activity change, negative = inhibition” value was 1.47%.

For `CC(C)[C@H](NC(=O)c1ccccc1F)C(=O)NCc1ccc(S(N)(=O)=O)cc1`, the “activity change, negative = inhibition” value is -2.08%.

In the case of `O=C(Nc1ccc2c(c1)OCO2)N[C@@H]1CC[C@@H](CCNC(=O)C2CCCC2)O[C@H]1CO`, the “activity change, negative = inhibition” value was -2.33%.

Take `N/C(=N\OC(=O)CCn1cccc(C(F)(F)F)c1=O)c1ccc(OC(F)(F)F)cc1`: the “activity change, negative = inhibition” value is 0.387%.

`CNC[C@@H]1OCCCC[C@@H](C)Oc2ccc(NS(=O)(=O)c3cccs3)cc2C(=O)N([C@H](C)CO)C[C@H]1C`: the “activity change, negative = inhibition” value was 12.2%.

Regarding `CCc1ccc(CNC(=O)C2CCN(S(=O)(=O)N3CCC(C)CC3)CC2)cc1`, the “activity change, negative = inhibition” value is 2.94%.

Take `CCC(=O)Nc1ccc2c(c1)OC[C@H](C)N(C(=O)CC1CC1)C[C@H](C)[C@H](OC)CN(C)C2=O`: the “activity change, negative = inhibition” value was 0.814%.

Consider `O=C(c1ccccc1)c1ccc2nc(N3CCCCC3)c3nncn3c2c1`, for which the “activity change, negative = inhibition” value was 4.91%.

As for `COc1ccc(Cl)cc1Cn1c(C)c(C(=O)NCc2ccc(C#N)cc2)sc1=O`, the “activity change, negative = inhibition” value was 3.83%.

In the case of `O=C(Nc1ccccc1F)N1CC(=O)N2[C@H](CO)[C@@H](c3ccc(-c4ccccc4)cc3)[C@H]2C1`, the “activity change, negative = inhibition” value is 3.36%.

Consider `CN1c2ccc(-c3ccccc3)cc2[C@@H]2[C@@H](CCN2C(=O)c2cccc(F)c2)[C@@H]1CO`, for which the “activity change, negative = inhibition” value was 3.83% [at 10 µM].

Regarding `O=C1CC(C(=O)N2CCN(c3ccccn3)CC2)CN1Cc1ccccc1Cl` (stereo unspecified), the “activity change, negative = inhibition” value is -1.18%.

Regarding `Cc1ccc(N2CCN(C(=O)c3[nH]c(C(F)(F)F)nc3-c3ccccc3)CC2)cc1`, the “activity change, negative = inhibition” value is -4.62%.

On to `COc1ccc(-c2cc(C(=O)NC3CC3)c3ccccc3n2)cc1`, for which the “activity change, negative = inhibition” value is 1.48%.

As to `O=C(c1cnccn1)N1CC(=O)N2[C@H](CO)[C@@H](c3ccc(-c4ccc(F)cc4)cc3)[C@H]2C1`, the “activity change, negative = inhibition” value was 1.46%.

For `O=C(C[C@H]1CC[C@@H]2[C@H](COC[C@@H](O)CN2C(=O)Cc2ccccc2)O1)NC1CCCC1`, the “activity change, negative = inhibition” value is 17.1% [at 10 µM].

On to `NS(=O)(=O)c1ccc(NC(=O)COC(=O)CCCN2C(=O)c3cccc4cccc(c34)C2=O)cc1`, for which the “activity change, negative = inhibition” value is 26.3%.

Consider `O=C(Nc1ccc(C(F)(F)F)cc1)N[C@H]1C=C[C@@H](CC(=O)N2CCCCC2)O[C@@H]1CO`, for which the “activity change, negative = inhibition” value was -4.35%.

Regarding `CC(C)NC(=O)COc1coc(CN2CCN(c3ccccc3)CC2)cc1=O`, the “activity change, negative = inhibition” value was -3.46%.

The record behind these values is PubChem BioAssay AID687001 (Broad Institute, 2013).
